Measured values from the supplement of paper PMC10849652.
The full data set covers some 7,900 targets. This sample favours those with a hit. About 0.6% of all pairs of compound and target were hits.

Experiments:
Test in all cases: log2 fold change, soluble protein after heating vs DMSO (PISA); higher = thermal stabilisation; K562 cells, 10 uM, 30 min; active = over 0.2 and 3.5 SD of the protein, either way, in both replicates (recomputed)
[1] = compound: CC1=C(C=C(C=C1)NC(=O)C2=CC(=CC=C2)C(C)(C)C#N)NC3=CC4=C(C=C3)N=CN(C4=O)C
In short: (§1)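 For each measurement, 10 μM compound was applied for 30 min to K562 cells at 2×10^6 cells/mL. Aliquots were heated for 3 min across 48°C-58°C, pooled, and extracted in PBS with 0.5% NP-40 at 4°C; the supernatant after 21,000xg for 90 min was soluble protein. This was quantified by TMTpro 16plex LC-MS/MS with channel sums equalised, and thermal stability was reported relative to control samples from duplicates, on a log2 fold-change scale.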

[2] = compound: CC1=C(C=C(C=C1)NC(=O)C2=CC(=CC=C2)N(C)C)NC(=O)C3=CC=C(C=C3)O
In short: as §1

[3] = compound: CC1=CC=C(C=C1)SC2=C3C=C(SC3=CN=C2)C(=O)N
In short: as §1

[4] = compound: CC1=NC(=CC=C1)C2=C(N=C(N2)C(C)(C)C)C3=CC4=NC=CN=C4C=C3
In short: as §1

[5] = compound: CCCCN(Cc1ccc(C(=O)NO)cc1)C(=O)Nc1ccccc1 [Nexturastat A]
In short: as §1

[6] = compound: CCCS(=O)(=O)Nc1ccc(F)c(C(=O)c2c[nH]c3ncc(-c4ccc(Cl)cc4)cc23)c1F [vemurafenib]
In short: as §1

[7] = compound: CCCS(=O)(=O)Nc1ccc(F)c(C(=O)c2c[nH]c3ncc(Cl)cc23)c1F
In short: as §1

[8] = compound: CCCc1cc(C)[nH]c(=O)c1CNC(=O)c1cc(-c2ccnc(N3CCN(C)CC3)c2)cc2c1cnn2C(C)C
In short: as §1

[9] = compound: CCN(CC)Cc1ccc2cc(COC(=O)Nc3ccc(C(=O)NO)cc3)ccc2c1 [givinostat]
In short: as §1

[10] = compound: CCN(CCCOc1ccc2c(Nc3cc(CC(=O)Nc4cccc(F)c4)[nH]n3)ncnc2c1)CCOP(=O)(O)O [barasertib]
In short: as §1

[11] = compound: CC[C@@H]1C(=O)N(C)c2cnc(Nc3ccc(C(=O)NC4CCN(C)CC4)cc3OC)nc2N1C1CCCC1
In short: as §1

[12] = compound: CC[C@@H]1C(=O)N(C)c2cnc(Nc3ccc(C(=O)N[C@H]4CC[C@H](N5CCN(CC6CC6)CC5)CC4)cc3OC)nc2N1C(C)C [volasertib]
In short: as §1

[13] = compound: CC[C@H](C)N1C=C(C2=C(C=C(C=C21)C3=CN=C(C=C3)N4CCNCC4)C(=O)NCC5=C(C=C(NC5=O)C)C)C
In short: as §1

[14] = compound: CC[C@H](C)[C@@H](C(=O)N[C@@H]([C@@H](C)O)C(=O)N[C@@H](CC(C)C)C(=O)[C@]1(CO1)C)NC(=O)[C@H]([C@@H](C)CC)N(C)C(=O)C [epoxomicin]
In short: as §1

[15] = compound: CCn1c(C(=O)N(C2CC2)C2CC2)cc2c3c(ncn3C)c(Nc3cc(C)n(C)n3)nc21
In short: as §1

[16] = compound: CCn1cc(-c2ccnc3[nH]c(-c4cccc(CN(C)C)c4)cc23)c(-c2ccc(NC(=O)N(C)C)cc2)n1
In short: as §1

[17] = compound: CN(C)CC(=O)Nc1ccc2[nH]c(=O)c3ccccc3c2c1
In short: as §1

[18] = compound: CN(CCOC1=CC=C(C=C1)C[C@H]2C(=O)NC(=O)S2)C3=CC=CC=N3 (racemic) [rosiglitazone]
In short: as §1

[19] = compound: CN1C2=C(C3=C1C(=O)N(N=C3)CC4=CC(=CC=C4)N)SC(=C2)S(=O)C
In short: as §1

[20] = compound: CN1CCC(CNc2ccc3ncc(-c4cccc(OC(F)(F)F)c4)n3n2)CC1
In short: as §1

Measured: log2 fold change

CWC27 (UniProt Q6UX04)
inactive: [1] -0.001 | [2] -0.035 | [3] 0.002 | [4] 0.021 | [5] -0.029 | [6] 0.128 | [7] 0.112 | [8] 0.009 | [9] 0.082 | [10] 0.073 | [11] -0.103 | [13] 0.086 | [14] 0.094 | [15] -0.089 | [16] 0.117 | [17] 0.066 | [18] 0.143 | [19] -0.011 | [20] -0.091
active: [12] -0.421

DNTTIP2 (UniProt Q5QJE6)
inactive: [1] 0.033 | [2] 0.028 | [3] -0.087 | [4] -0.061 | [5] 0.151 | [6] -0.015 | [7] -0.064 | [8] -0.1 | [9] 0.057 | [10] -0.062 | [11] 0.047 | [12] -0.002 | [13] 0.031 | [14] -0.144 | [15] 0.015 | [16] 0.09 | [17] -0.028 | [18] -0.088 | [19] 0.226 | [20] -0.028

FAM160B1 (UniProt Q5W0V3)
inactive: [1] 0.033 | [2] 0.128 | [3] -0.019 | [4] 0.051 | [5] -0.023 | [6] 0.149 | [7] 0.034 | [8] 0.014 | [9] 0.016 | [10] 0.109 | [11] -0.007 | [12] -0.043 | [13] 0.07 | [14] 0 | [15] 0.027 | [16] -0.057 | [17] -0.052 | [18] 0.009 | [19] -0.056 | [20] -0.254

CUTA isoform 2 (UniProt O60888)
UniProt O60888, sequence (O60888 whole entry, looked up): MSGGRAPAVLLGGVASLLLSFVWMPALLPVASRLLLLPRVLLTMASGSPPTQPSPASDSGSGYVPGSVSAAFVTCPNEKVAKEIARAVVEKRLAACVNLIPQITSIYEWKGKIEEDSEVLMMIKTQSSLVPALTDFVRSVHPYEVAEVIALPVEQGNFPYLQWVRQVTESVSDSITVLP
inactive: [1] -0.121 | [2] -0.011 | [3] 0.013 | [4] 0.044 | [5] 0.169 | [6] 0 | [7] 0.044 | [8] 0.16 | [9] -0.044 | [10] 0.015 | [11] 0.063 | [12] -0.057 | [13] -0.033 | [14] 0.125 | [15] 0.03 | [16] -0.109 | [17] 0.175 | [18] -0.13 | [19] 0.164 | [20] -0.027

DBR1 (UniProt Q9UK59)
inactive: [1] -0.005 | [2] 0.028 | [3] 0.007 | [4] 0.049 | [5] -0.007 | [6] 0.024 | [7] 0.037 | [8] -0.033 | [9] -0.16 | [10] -0.022 | [11] 0.037 | [12] 0 | [13] 0.008 | [14] -0.018 | [15] -0.017 | [16] 0.015 | [17] -0.019 | [18] -0.002 | [19] -0.034 | [20] 0.015

EEA1 (UniProt Q15075)
inactive: [1] -0.027 | [2] 0.009 | [3] 0.009 | [4] 0.011 | [5] -0.035 | [6] -0.024 | [7] 0.003 | [8] -0.036 | [9] -0.01 | [10] 0.009 | [11] 0.036 | [12] 0.031 | [13] -0.024 | [14] 0.017 | [15] -0.002 | [16] 0.019 | [17] -0.038 | [18] -0.014 | [19] -0.023 | [20] 0.001

DNAH5 (UniProt Q8TE73)
UniProt Q8TE73, sequence (Q8TE73 whole entry, looked up): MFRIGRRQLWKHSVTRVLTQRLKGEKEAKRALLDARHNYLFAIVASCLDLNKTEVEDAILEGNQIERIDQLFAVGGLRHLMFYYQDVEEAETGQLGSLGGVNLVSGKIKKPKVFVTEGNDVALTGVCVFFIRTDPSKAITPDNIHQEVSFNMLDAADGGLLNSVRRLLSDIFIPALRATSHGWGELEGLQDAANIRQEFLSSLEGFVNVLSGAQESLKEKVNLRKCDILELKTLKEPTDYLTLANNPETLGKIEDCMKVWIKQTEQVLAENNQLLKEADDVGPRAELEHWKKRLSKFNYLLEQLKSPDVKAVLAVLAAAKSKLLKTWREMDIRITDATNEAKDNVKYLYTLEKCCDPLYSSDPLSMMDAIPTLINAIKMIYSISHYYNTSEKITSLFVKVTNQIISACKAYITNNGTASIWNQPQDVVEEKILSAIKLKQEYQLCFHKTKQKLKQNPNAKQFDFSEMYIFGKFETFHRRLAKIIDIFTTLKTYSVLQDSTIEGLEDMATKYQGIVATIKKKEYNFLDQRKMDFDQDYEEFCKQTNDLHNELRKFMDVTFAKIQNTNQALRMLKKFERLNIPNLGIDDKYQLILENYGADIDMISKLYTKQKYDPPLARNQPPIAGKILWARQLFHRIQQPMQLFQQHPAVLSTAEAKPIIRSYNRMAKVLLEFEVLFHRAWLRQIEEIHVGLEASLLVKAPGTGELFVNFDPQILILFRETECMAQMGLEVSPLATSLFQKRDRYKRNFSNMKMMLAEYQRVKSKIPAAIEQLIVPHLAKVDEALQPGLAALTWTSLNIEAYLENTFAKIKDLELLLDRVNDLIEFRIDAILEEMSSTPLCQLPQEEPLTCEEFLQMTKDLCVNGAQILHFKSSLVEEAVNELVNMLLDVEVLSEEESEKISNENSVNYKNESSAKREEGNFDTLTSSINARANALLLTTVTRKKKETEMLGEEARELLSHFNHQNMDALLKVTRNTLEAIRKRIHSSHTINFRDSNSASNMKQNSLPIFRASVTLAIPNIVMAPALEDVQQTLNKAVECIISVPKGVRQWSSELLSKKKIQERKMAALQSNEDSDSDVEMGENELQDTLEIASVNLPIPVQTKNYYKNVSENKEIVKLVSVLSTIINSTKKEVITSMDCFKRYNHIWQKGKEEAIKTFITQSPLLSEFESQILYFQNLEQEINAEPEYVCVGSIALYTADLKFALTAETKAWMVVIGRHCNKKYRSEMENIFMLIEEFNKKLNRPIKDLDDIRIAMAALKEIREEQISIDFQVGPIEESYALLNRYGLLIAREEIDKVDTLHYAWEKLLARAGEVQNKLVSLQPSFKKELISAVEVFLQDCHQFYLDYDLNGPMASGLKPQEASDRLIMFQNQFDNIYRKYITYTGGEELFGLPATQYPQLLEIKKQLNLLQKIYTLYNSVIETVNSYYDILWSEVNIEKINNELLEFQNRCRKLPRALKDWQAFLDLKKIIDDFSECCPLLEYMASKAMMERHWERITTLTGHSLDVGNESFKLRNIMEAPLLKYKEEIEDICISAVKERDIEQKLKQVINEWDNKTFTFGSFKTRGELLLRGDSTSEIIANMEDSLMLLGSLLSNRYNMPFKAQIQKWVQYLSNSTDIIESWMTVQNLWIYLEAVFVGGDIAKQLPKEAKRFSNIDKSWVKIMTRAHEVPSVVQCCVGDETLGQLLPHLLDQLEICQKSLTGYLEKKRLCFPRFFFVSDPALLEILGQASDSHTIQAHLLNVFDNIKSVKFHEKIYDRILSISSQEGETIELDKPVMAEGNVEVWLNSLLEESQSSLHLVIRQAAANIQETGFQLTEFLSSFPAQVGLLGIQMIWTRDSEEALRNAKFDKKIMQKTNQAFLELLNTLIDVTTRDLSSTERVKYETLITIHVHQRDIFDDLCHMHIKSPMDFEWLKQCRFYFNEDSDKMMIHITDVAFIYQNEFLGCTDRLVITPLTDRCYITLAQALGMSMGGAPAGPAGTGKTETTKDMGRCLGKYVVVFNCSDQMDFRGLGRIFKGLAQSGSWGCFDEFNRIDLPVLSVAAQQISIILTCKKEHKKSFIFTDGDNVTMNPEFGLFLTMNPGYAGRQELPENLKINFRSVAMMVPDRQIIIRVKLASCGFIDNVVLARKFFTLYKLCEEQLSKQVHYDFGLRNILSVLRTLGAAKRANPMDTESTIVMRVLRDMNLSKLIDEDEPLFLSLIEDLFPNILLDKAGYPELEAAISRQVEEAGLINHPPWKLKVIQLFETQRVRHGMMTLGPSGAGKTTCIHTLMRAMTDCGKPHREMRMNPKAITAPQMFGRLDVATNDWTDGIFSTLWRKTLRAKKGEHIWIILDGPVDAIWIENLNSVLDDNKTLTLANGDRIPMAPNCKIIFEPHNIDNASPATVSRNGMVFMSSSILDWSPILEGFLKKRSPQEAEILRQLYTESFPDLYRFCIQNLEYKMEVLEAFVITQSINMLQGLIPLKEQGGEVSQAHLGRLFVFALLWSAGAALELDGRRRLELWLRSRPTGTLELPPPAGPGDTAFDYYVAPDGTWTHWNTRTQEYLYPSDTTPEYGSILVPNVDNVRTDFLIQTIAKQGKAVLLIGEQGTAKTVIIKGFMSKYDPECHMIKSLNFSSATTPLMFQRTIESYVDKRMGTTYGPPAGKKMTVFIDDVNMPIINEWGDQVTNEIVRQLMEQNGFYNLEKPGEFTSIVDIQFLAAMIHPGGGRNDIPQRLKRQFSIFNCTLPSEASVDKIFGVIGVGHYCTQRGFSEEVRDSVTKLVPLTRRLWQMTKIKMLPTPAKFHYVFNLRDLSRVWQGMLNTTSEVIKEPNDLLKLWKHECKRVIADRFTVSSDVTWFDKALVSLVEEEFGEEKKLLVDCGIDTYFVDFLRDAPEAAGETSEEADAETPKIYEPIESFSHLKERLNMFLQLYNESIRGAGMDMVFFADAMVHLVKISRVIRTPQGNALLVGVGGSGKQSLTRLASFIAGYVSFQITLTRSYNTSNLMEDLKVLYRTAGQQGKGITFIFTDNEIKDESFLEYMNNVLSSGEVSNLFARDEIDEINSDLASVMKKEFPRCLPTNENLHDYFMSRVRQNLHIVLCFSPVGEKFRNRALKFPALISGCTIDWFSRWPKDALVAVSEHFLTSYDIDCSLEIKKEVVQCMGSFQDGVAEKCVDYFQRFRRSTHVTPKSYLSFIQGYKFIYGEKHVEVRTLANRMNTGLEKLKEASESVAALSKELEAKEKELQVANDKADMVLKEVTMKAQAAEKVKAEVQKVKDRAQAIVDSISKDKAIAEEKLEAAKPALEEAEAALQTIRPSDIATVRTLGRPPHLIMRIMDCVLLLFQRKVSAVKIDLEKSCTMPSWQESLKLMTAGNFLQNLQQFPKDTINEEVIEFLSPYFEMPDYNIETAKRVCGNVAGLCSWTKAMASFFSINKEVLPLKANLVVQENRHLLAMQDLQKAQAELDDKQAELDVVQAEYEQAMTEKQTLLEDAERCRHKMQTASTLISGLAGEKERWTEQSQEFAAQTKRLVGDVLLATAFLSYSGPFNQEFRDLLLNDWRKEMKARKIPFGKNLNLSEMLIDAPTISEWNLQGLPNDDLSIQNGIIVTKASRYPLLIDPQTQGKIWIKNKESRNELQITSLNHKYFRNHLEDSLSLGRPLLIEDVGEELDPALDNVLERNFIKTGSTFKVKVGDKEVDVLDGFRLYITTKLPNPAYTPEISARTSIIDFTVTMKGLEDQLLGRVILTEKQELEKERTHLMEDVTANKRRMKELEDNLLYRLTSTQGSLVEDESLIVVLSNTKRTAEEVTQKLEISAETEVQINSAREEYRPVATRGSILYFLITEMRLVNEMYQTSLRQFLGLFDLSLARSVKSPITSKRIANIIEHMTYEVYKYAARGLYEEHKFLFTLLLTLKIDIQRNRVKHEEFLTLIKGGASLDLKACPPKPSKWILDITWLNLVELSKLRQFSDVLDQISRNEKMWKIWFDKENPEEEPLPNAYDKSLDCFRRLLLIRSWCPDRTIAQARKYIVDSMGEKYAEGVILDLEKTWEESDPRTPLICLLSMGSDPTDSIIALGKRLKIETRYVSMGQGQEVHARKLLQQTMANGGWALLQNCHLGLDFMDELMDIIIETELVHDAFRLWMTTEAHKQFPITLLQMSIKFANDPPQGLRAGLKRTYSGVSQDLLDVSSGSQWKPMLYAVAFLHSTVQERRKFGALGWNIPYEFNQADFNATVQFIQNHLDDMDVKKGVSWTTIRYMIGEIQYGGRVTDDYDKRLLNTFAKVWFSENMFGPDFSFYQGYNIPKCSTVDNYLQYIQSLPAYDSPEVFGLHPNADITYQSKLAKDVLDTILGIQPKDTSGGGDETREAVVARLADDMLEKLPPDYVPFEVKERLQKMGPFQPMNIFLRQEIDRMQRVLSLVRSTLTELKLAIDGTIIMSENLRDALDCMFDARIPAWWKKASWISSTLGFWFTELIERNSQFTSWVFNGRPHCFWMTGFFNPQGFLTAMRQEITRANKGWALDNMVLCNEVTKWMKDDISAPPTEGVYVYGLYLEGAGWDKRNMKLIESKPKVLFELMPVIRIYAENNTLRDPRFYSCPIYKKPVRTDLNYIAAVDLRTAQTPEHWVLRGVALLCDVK
inactive: [1] -0.047 | [2] 0 | [4] -0.036 | [5] -0.021 | [6] -0.077 | [7] 0.014 | [8] -0.044 | [9] 0.012 | [10] 0.03 | [11] 0.042 | [12] 0.01 | [13] -0.079 | [14] -0.052 | [15] -0.015 | [16] -0.009 | [17] -0.031 | [18] -0.044 | [19] 0.029 | [20] 0.03
active: [3] 0.431

EXOC5 (UniProt O00471)
active: [12] -0.596
inactive: [1] 0.006 | [2] -0.022 | [3] -0.007 | [4] 0.056 | [5] 0.017 | [6] 0.046 | [7] 0.08 | [8] -0.028 | [9] 0.118 | [10] 0.031 | [11] -0.236 | [13] 0.093 | [14] 0.041 | [15] -0.046 | [16] 0.022 | [17] 0.066 | [18] 0.044 | [19] 0.054 | [20] -0.215

DOHH (UniProt Q9BU89)
active: [18] 0.471
inactive: [1] 0.083 | [2] -0.069 | [3] 0.084 | [4] -0.091 | [5] -0.144 | [6] 0.001 | [7] -0.059 | [8] -0.063 | [9] -0.068 | [10] -0.274 | [11] -0.035 | [12] -0.027 | [13] 0.031 | [14] -0.197 | [15] 0.064 | [16] -0.1 | [17] 0.145 | [19] 0.025 | [20] 0.164

DCUN1D1 (UniProt Q96GG9)
UniProt Q96GG9, sequence (Q96GG9 whole entry, looked up): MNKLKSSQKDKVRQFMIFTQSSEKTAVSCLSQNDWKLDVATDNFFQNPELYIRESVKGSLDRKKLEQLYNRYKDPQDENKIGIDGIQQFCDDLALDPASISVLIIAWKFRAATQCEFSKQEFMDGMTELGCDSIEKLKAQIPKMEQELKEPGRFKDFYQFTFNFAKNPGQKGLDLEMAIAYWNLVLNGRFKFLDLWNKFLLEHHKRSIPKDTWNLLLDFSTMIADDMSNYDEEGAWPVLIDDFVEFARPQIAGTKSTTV
inactive: [1] -0.027 | [2] -0.077 | [3] 0.022 | [4] 0.078 | [5] 0.018 | [6] 0.008 | [7] 0.05 | [8] -0.028 | [9] -0.018 | [10] 0.013 | [11] -0.1 | [13] 0.018 | [14] 0.048 | [15] -0.006 | [16] -0.061 | [17] 0.03 | [18] 0.013 | [19] -0.056 | [20] -0.178
active: [12] -0.276

DNAH11 (UniProt Q96DT5)
inactive: [1] -0.109 | [2] 0.064 | [3] -0.13 | [4] 0.044 | [5] -0.007 | [6] 0.199 | [7] -0.15 | [8] 0.17 | [9] 0.111 | [10] -0.051 | [11] 0.234 | [12] 0.426 | [13] -0.029 | [14] -0.157 | [15] 0.063 | [16] 0.176 | [17] -0.111 | [18] -0.047 | [19] 0.298 | [20] -0.424

CTNNB1 (UniProt P35222)
active: [14] 0.887
inactive: [1] -0.118 | [2] -0.018 | [3] 0.09 | [4] -0.028 | [5] 0.172 | [6] -0.22 | [7] -0.002 | [8] -0.134 | [9] 0.129 | [10] 0.04 | [11] 0.2 | [12] -0.162 | [13] -0.116 | [15] -0.027 | [16] -0.304 | [17] -0.151 | [18] 0.124 | [19] -0.185 | [20] 0.379

CTSA (UniProt P10619)
inactive: [1] -0.033 | [2] 0.011 | [3] -0.02 | [4] 0.003 | [5] -0.016 | [6] -0.013 | [7] -0.039 | [8] -0.047 | [9] 0.117 | [10] 0 | [13] -0.037 | [14] -0.003 | [15] -0.031 | [16] 0.018 | [17] 0.011 | [18] -0.017 | [19] -0.007
active: [11] -1.24 | [12] -1.57 | [20] -1.44

DLD (UniProt P09622)
inactive: [1] -0.045 | [2] 0.025 | [3] 0.008 | [4] 0.013 | [5] -0.058 | [6] -0.021 | [7] -0.01 | [8] 0.029 | [9] -0.06 | [10] 0 | [11] 0.043 | [12] 0.143 | [13] -0.028 | [14] -0.015 | [15] 0.049 | [16] -0.007 | [17] -0.012 | [18] -0.008 | [19] -0.035 | [20] -0.118

ESS2 (UniProt Q96DF8)
active: [12] -0.245
inactive: [1] -0.085 | [2] 0.091 | [3] -0.024 | [4] -0.018 | [5] 0.032 | [6] -0.01 | [7] -0.013 | [8] -0.075 | [9] -0.01 | [10] -0.025 | [11] -0.025 | [13] -0.077 | [14] -0.012 | [15] 0.026 | [16] 0.036 | [17] -0.032 | [18] -0.008 | [19] 0.024 | [20] -0.012

F5 (UniProt P12259)
inactive: [1] 0.056 | [2] 0.036 | [3] -0.027 | [4] 0.011 | [5] -0.04 | [6] 0.066 | [7] -0.016 | [8] -0.036 | [9] -0.01 | [10] 0.034 | [11] -0.06 | [12] 0.105 | [13] -0.018 | [14] -0.125 | [15] 0.163 | [16] -0.048 | [17] -0.09 | [18] -0.054 | [19] 0.141 | [20] -0.009
